Screens (PubChem)
BaF3 parental: reduces parental Ba/F3 cell viability, JAK2V617F counter-screen. 220,000 tested, 1.1% active. inhibition, % at 5.6 µM. CellTiter-Glo ATP luminescence;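 active = inhibition above a per-campaign cutoff, the mean inhibition of all tested compounds plus 3 SD, cut at about 27% in these data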
IEC-6 cytotox: kills IEC-6 intestinal cells in KLF5 counter-screen; IEC-6 cytotoxicity, luminescence viability; 290,000 tested, 0.78% active; inhibition, % at 5 µM; in the data active = inhibition above about 22%
KLF5 inhibitor: kruppel-like factor 5 inhibition; inhibition, % at 5 µM; AID 1700; 290,000 tested, 0.23% active; DLD-1 KLF5 promoter-luciferase reporter, luminescence;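 active = inhibition above a per-plate limit of that plate's mean compound inhibition plus 3 SD, cut at about 60% in these data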;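 note: higher means less KLF5 promoter-driven luciferase light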
Ba/F3 V617F tox: lowers viability of Ba/F3 cells expressing EpoR and JAK2V617F | ATP luminescence | inhibition, % at 5.6 µM | 220,000 tested, 1.1% active;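 active = inhibition above the campaign mean plus 3 SD over all tested compounds, cut at about 24% in these data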;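 note: cytokine-independent growth of Ba/F3 cells driven by EpoR plus mutant JAK2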
APP 5UTR inh: APP translation inhibition; AID 1285; inhibition, % at 2 µM; SH-SY5Y APP 5'UTR-luciferase reporter, luminescence; 190,000 tested, 0.82% active;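 active = inhibition above a set limit, derived from the sample mean plus 3 SD, cut at about 45% in these data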
BaF3 parental 2: counter-screen for JAK2V617F inhibitors: parental Ba/F3 viability inhibitors. inhibition, % at 5.6 µM. 580 tested, 31% active. CellTiter-Glo luminescence; cells kept alive by added IL-3. shares compounds with Ba/F3 V617F tox;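 active = cell growth inhibition above the hit limit set in the earlier mutant JAK2 cell screen, cut at about 27% in these data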
JAK2V617F conf: confirmation: loss of viability in JAK2V617F-dependent Ba/F3 cells; shares compounds with Ba/F3 V617F tox; Ba/F3 EpoR-JAK2V617F viability, CellTiter-Glo luminescence; inhibition, % at 5.6 µM; 580 tested, 66% active; AID 1521;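 active = mean inhibition above the hit cutoff derived in the earlier primary screen, cut at about 25% in these data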;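 note: higher means lower luminescence from reduced cell ATP and viability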
Hits are given with their value; - = inactive; . = not tested or not shown. The list is not random: actives were taken first. Their share in the collection is about 1.9%.

SMILES	BaF3 parental	IEC-6 cytotox	KLF5 inhibitor	Ba/F3 V617F tox	APP 5UTR inh	BaF3 parental 2	JAK2V617F conf
O=C(O)C1CCC(N2C(=O)c3cccc([N+](=O)[O-])c3C2=O)CC1 (stereo unspecified)	.	-	-	.	.	.	.
O=C(CN1C(=O)CCSc2ccc(S(=O)(=O)N3CCCC3)cc21)Nc1ccccc1	.	-	-	.	.	.	.
COc1ccc(-n2nnnc2S(=O)(=O)Cc2ccc(C(=O)O)cc2)cc1	-	-	-	-	-	.	.
O=C1C2CCCN2C(c2ccc(F)cc2)N1c1ccc(Cl)cc1 (stereo unspecified)	-	-	-	42	-	-	-
Cc1ccc2[nH]c(=O)c(CN(C(=O)c3cccs3)c3ccccc3)cc2c1	-	-	-	-	-	.	.
CC1CCN(c2ccccc2NC(=O)c2ccc([N+](=O)[O-])o2)CC1	.	-	-	.	.	.	.
CCCc1cc(C(=O)N/N=C/c2ccc(C)o2)c2ccccc2n1	-	-	-	-	-	.	.
O=C(Cn1c2[n+](c3ccc(C(F)(F)F)cc31)CCCCC2)Nc1ccccc1	-	-	-	-	-	.	.
Cc1ccc2nc(C)cc(Nc3ccc([N+](=O)[O-])cc3)c2c1	-	-	-	38	-	-	82
COc1ccc(-c2cc(C(=O)N/N=C/c3ccc(OC)c(COCC(F)(F)C(F)F)c3)c3ccccc3n2)c(OC)c1	-	-	-	49	-	-	-
CCN(CC)c1ccc2c(c1)OC(N)=C(C#N)C2c1cccnc1 (stereo unspecified)	-	-	-	83	94	78	98
COc1ccc(C(=O)OCC(=O)NCc2ccccc2)c(OC)c1OC	-	-	-	103	-	-	-
c1ccc(CCNc2nc(-c3ccccn3)nc3ccccc23)cc1	-	-	-	58	.	-	88
Cc1ccc(Cl)cc1N1CCN(C(=S)NCCc2ccccc2)CC1	-	-	-	-	-	.	.
COc1cc(-c2noc(C)c2C#CC2(O)CCCCC2)cc(OC)c1OC	.	-	-	.	.	.	.
N#CC(C#N)=C1C(=O)N(CCN2CCOCC2)c2ccccc21	-	-	-	-	.	.	.
Cc1cccc(OCC(=O)Nc2cc(C)ccc2O)c1	-	-	-	37	-	-	67
CCCCNc1ncnc2c1cnn2-c1ccc(Cl)cc1	-	-	-	-	-	.	.
COCCNC(=O)Cn1cc(/C=N/NC(=O)c2ccc(Oc3ccc(O)cc3)cc2)c2ccccc21	-	-	-	-	-	.	.
O=c1cnn([C@@H]2O[C@H](CO)[C@@H](O)[C@H]2O)c(=O)[nH]1	-	-	-	36	-	-	68
CCn1c(SCC(=O)Nc2ccccc2-c2ccccc2)nnc1-c1ccoc1C	-	-	-	52	-	-	-
COc1ccc(S(=O)(=O)N2c3ccccc3OCC2c2ccccc2)cc1 (stereo unspecified)	-	-	-	-	.	.	.
COc1ccc(OC)c(C2CC(=O)c3c([nH]c(C(=O)OC(C)C)c3C)C2)c1 (stereo unspecified)	-	-	-	68	95	57	90
Cc1nc(N2CCN(C)CC2)c2sc(=S)n(-c3ccccc3)c2n1	-	-	-	-	-	.	.
CCC(=O)N1CCc2cc(S(=O)(=O)CCC(=O)NCc3cccc(OC)c3)ccc21	.	-	-	.	.	.	.
SMILES	BaF3 parental	IEC-6 cytotox	KLF5 inhibitor	Ba/F3 V617F tox	APP 5UTR inh	BaF3 parental 2	JAK2V617F conf
CCn1c(SCc2c(F)cccc2Cl)nnc1-c1ccco1	-	-	-	27	-	-	-
COc1cc(NC(=O)c2ccccn2)cc(OC)c1OC	-	-	-	-	-	.	.
CCCN(CCC)CCCNS(=O)(=O)c1cc(Br)cc2c1N(C(C)=O)CC2	-	-	-	-	-	.	.
O=C(NC(NC1CCS(=O)(=O)C1)C(Cl)(Cl)Cl)c1ccc(Br)cc1 (stereo unspecified)	-	-	-	36	-	-	24
COc1ccccc1-c1nnc(Sc2nc([N+](=O)[O-])nn2C)o1	-	-	-	60	.	-	87
CCN(CC)CCCNC(=O)c1cc(-c2ccc(Cl)cc2)on1	-	-	-	24	-	-	-
C=CCNC(=S)Nc1ccccc1	-	-	-	-	-	.	.
O=C(CCl)Nc1ccc(-c2ccccc2)cc1	-	-	-	-	-	.	.
Cc1cccc(OCC(=O)Nc2cc(C)c(C)cc2O)c1	-	-	-	-	-	.	.
CC(=O)Nc1cc2nn(-c3ccccc3)nc2cc1Cl	-	-	-	-	-	.	.
O=C(O)c1ccc(CSc2nnnn2-c2ccc(F)cc2)cc1	.	-	-	.	.	.	.
COc1cccc(C2(O)CCN(C(=O)c3cccs3)CC2)c1	-	-	-	55	-	-	-
O=C(Nc1ccc(C#Cc2ccccc2)cc1)C1CC1	-	-	-	38	-	-	-
CCOC(=O)c1cnc2ccc(OCC)cc2c1NCc1ccccc1	-	-	-	24	-	-	31
COc1ccc(N=Nc2n(C)c3ccccc3[n+]2C)cc1	-	-	-	26	.	35	-
O=C(/C=C/c1ccco1)Nc1cccnc1	-	-	-	-	-	.	.
CCOC(=O)c1cnc2ccc(OCC)cc2c1NCc1cccnc1	-	-	-	-	-	.	.
CCOC(=O)c1ccc(NC(=S)NCCC2=CCCCC2)cc1	-	-	-	81	-	-	-
COc1cc(/C=C2\COC/C(=C\c3ccc(O)c(OC)c3)C2=O)ccc1O	-	-	-	25	.	-	91
CCOC(=O)c1ccccc1NC(=O)CN(c1ccccc1OCC)S(C)(=O)=O	-	-	-	-	-	.	.
Nc1ccc2c(c1)C(=O)C(=O)c1ccccc1-2	-	-	-	44	88	107	99
O=C(CSc1nnnn1-c1ccc(F)cc1)c1ccc(O)c(O)c1	-	-	-	32	-	-	80
Oc1ccccc1/C=N/Nc1nc2ccccc2o1	-	-	-	44	.	65	74
Cc1cc(C(N)=O)c2cc(Br)ccc2n1	-	-	-	-	-	.	.
COc1ccc(-c2cc(N)n(S(=O)(=O)c3c(F)c(F)c(F)c(F)c3F)n2)cc1OC	-	-	-	45	-	93	93
SMILES	BaF3 parental	IEC-6 cytotox	KLF5 inhibitor	Ba/F3 V617F tox	APP 5UTR inh	BaF3 parental 2	JAK2V617F conf
CCOC(=O)c1ccccc1Nc1cn(C(C)=O)c2ccccc12	-	-	-	-	-	.	.
CCOC(=S)SCC(=O)Nc1nc(-c2ccc(Br)cc2)cs1	-	-	-	27	-	71	99
COc1ccc(-c2csc(NC3OC(=O)c4c3ccc(OC)c4OC)n2)cc1OC (stereo unspecified)	-	-	-	27	.	-	31
Cc1ccc(N(CC(O)CN2C(=O)NC(C)(C)C2=O)S(=O)(=O)c2ccc(C)cc2)cc1 (stereo unspecified)	-	-	-	25	.	-	-
Cc1nc(C)c(C(=O)NCc2ccc(Cl)cc2)o1	-	-	-	-	-	.	.
Cn1cnc([N+](=O)[O-])c1Sc1nc2ccccc2[nH]1	-	-	-	34	.	-	44
COc1ccc(S(N)(=O)=O)cc1C(=O)N1CCCC1	-	-	-	-	-	.	.
O=C(CN1CCOCC1)NNc1c2ccccc2nc2ccccc12	-	-	-	-	.	.	.
